Measured values as given in PubChem BioAssay AID492953 (The Scripps Research Institute Molecular Screening Center, 2010).
The whole screen tested about 340,000 compounds, of which about 4,200 (1.2%) were called active. This excerpt belongs to a sample that is enriched for actives. Unmarked numbers belong to inactive results.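 How the source made its calls: active means inhibition above the mean of all tested compounds plus 3 SD (cut at about 24% in these data); inactive means the rest.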

Target: Platelet-activating factor acetylhydrolase IB subunit alpha2 (Homo sapiens) (UniProt P68402)
Sequence (P68402 whole entry, looked up): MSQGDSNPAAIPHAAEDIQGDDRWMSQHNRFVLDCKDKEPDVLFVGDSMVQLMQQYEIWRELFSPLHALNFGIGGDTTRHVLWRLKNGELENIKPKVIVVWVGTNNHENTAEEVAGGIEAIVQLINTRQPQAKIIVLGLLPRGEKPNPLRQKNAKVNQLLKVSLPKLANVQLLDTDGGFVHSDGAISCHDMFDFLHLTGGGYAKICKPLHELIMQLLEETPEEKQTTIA
Assay: inhibition of PAF acetylhydrolase 1b subunit 2 – biochemical, fluorescence polarization, human, primary screen (AID 492953);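 further: 0% = enzyme with DMSO and 100% = wells lacking PAFAH1B2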
Settings: recombinant PAFAH1B2, FP-rhodamine activity probe, at 3.39 µM, stronger effect = higher value

How did the inhibition turn out when `CC1CC(=O)Nc2ccccc2N1C(=O)COc1ccc2cc(Br)ccc2c1` (stereo not given) was run?
The inhibition was 16.6%.

For `O=C(O)CC/C(=C\c1cc2c(cc1Br)OCO2)c1nc2ccccc2s1`, which inhibition is on record?
Its inhibition is 27.5% (active).

Which inhibition does the source give for `Cc1cnc(NC(=O)CSc2nnc(-c3ccccc3)n2Cc2ccccc2)s1` here?
The inhibition was 7.97%.

How did the inhibition turn out when `O=C(CCC(=O)c1ccccc1)NCc1cccc(C(F)(F)F)c1` was run?
The inhibition was 2.04%.

Which inhibition does the source give for `CC(Oc1ccc(Cl)cc1)C(=O)Nc1ncccn1` (stereo not given) here?
Its inhibition is 5.55%.

How did the inhibition turn out when `O=C1/C(=C\c2ccc([N+](=O)[O-])cc2)CS(=O)(=O)C/C1=C/c1ccc([N+](=O)[O-])cc1` was run?
Its inhibition is -2.78%.

For `COC(=O)c1c(-c2ccc(C)cc2)csc1N`, which inhibition is on record?
Its inhibition is 2.65%.

`Nc1scc(-c2ccncc2)c1Cl` was tested. Which inhibition did it give?
The inhibition was 89.9% (active).

`COc1cc(C(=O)Nc2cc(C(F)(F)F)ccc2-n2cncn2)cc(OC)c1OC` was tested. Which inhibition did it give?
Its inhibition is -1.88%.

Which inhibition does the source give for `Nc1ccn(C2CC(O)C(CO)O2)c(=O)n1` (stereo not given) here?
The inhibition was 4.72%.

Which inhibition does the source give for `CN(C(=O)c1ccc(NC(=O)Cc2cccc(NC(=O)C3CCN(C(=O)c4ccccc4)CC3)c2)cc1)C1CC1` here?
The inhibition was 4.32%.

Which inhibition does the source give for `CN1C(C)(C)CC(NC(=O)CCC(=O)NC2CC(C)(C)N(C)C(C)(C)C2)CC1(C)C` here?
Its inhibition is 2.28%.

`O=C(NCCc1ccccc1)c1c[nH]c2ccc(F)cc2c1=O` was tested. Which inhibition did it give?
The inhibition was 3.36%.

How did the inhibition turn out when `C/C(=N\OCC(=O)O)c1ccc(Cl)cc1` was run?
The inhibition was 9.56%.

With `Cc1ccc(-c2cc(=O)[nH]c(NCc3ccccc3)n2)cc1` as the molecule, how does the inhibition read?
The inhibition was 24.5% (active).

With `COc1ccc(C(CNC(=O)c2cc(S(=O)(=O)Nc3cccc(C)c3)ccc2C)N2CCCC2)cc1` (stereo not given) as the molecule, how does the inhibition read?
The inhibition was 4.75%.

For `CC(C)COc1ccc(C(=O)OCC(=O)NCCC2=CCCCC2)cc1`, which inhibition is on record?
The inhibition was 2.59%.

With `O=C(O)c1ccc(NN=CC2=C(N3CCOCC3)/C(=C/c3ccccc3)CC2)cc1` as the molecule, how does the inhibition read?
Its inhibition is -2.37%.

How did the inhibition turn out when `Nc1ccc2nc3c(=O)[nH]c(=S)[nH]c3nc2c1` was run?
Its inhibition is 33.8% (active).

How did the inhibition turn out when `Cc1ccc(S(=O)(=O)N2CCC(C(=O)N[C@@H](C)C(=O)NCc3ccco3)CC2)cc1` was run?
Its inhibition is 4.6%.

With `CCCCC1S/C(=N/N=C/c2cccs2)NC1=O` (stereo not given) as the molecule, how does the inhibition read?
The inhibition was 8.36%.

For `Cc1cc(F)ccc1S(=O)(=O)Nc1ncnc2scc(-c3ccc(F)cc3)c12`, which inhibition is on record?
Its inhibition is 36.1% (active).

For `Cc1ccc(NS(=O)(=O)c2ccc3c(c2)n(C)c(=O)c(=O)n3C)c(C)c1`, which inhibition is on record?
The inhibition was 0.65%.

How did the inhibition turn out when `Cc1ccc(NC(=S)NCCc2ccc(Cl)cc2)c(C)c1` was run?
The inhibition was 24.7% (active).

`CCN(C(=O)COC(=O)c1cc(NS(=O)(=O)c2ccc(Cl)c([N+](=O)[O-])c2)ccc1O)C1CCCCC1` was tested. Which inhibition did it give?
Its inhibition is 45.9% (active).

With `COc1ccc2c(c1)c(=Cc1ccc(N(C)C)cc1)c1cc(-c3ccccc3)[n+](C)n12` as the molecule, how does the inhibition read?
The inhibition was -27.4%.

With `Cc1ccc(N(C(=O)c2ccc(CN3CCOCC3)o2)C(C(=O)NCCC(C)C)c2cccs2)c(C)c1` (stereo not given) as the molecule, how does the inhibition read?
Its inhibition is 2.55%.

For `CC(=O)Nc1ccc(S(=O)(=O)Oc2ccc(Br)cc2C(=S)N2CCOCC2)cc1`, which inhibition is on record?
The inhibition was 0.45%.

How did the inhibition turn out when `COc1ccc(OCC(=O)NCCS(=O)(=O)N2CCN(c3ccc(F)cc3)CC2)cc1` was run?
Its inhibition is -1.87%.

With `O=C(O)c1cc(S(=O)(=O)N2CCCCCC2)c(Cl)cc1Cl` as the molecule, how does the inhibition read?
Its inhibition is 24.3% (active).

`COCC1CCCN(Cc2cn[nH]c2-c2cc3ccccc3o2)C1` (stereo not given) was tested. Which inhibition did it give?
The inhibition was -0.69%.

`CCC1(CC)Cc2ccccc2-c2nc(CCl)[nH]c(=O)c21` was tested. Which inhibition did it give?
Its inhibition is 4.98%.

`Cc1cccc(NC(=O)Cc2ccc(Br)cc2)n1` was tested. Which inhibition did it give?
The inhibition was 8.34%.

How did the inhibition turn out when `Oc1cc2c(cc1O)CN(C(=S)NCCc1ccc(Cl)cc1)CCC2` was run?
The inhibition was 63.6% (active).

With `CCN(Cc1ccccc1)S(=O)(=O)c1cc2c3c(c1)CCN3C(=O)CC2` as the molecule, how does the inhibition read?
Its inhibition is 8.31%.

For `O=C(NCCc1c[nH]c2ccc(Cl)cc12)c1ccc([N+](=O)[O-])cc1`, which inhibition is on record?
The inhibition was 3.76%.

Which inhibition does the source give for `CC1=NN(/C(=N\c2nnc(C)s2)Nc2ccccc2)[C@H](c2ccc(C)cc2)S1` here?
Its inhibition is 6.77%.

Which inhibition does the source give for `O=C(NC1=CC(=O)c2ccccc2C1=O)c1ccccc1` here?
The inhibition was 17%.

How did the inhibition turn out when `C[C@@H](NC(=O)[C@@H]1Cc2ccccc2CN1)C(=O)NC1CCCC1` was run?
Its inhibition is 1.64%.

How did the inhibition turn out when `CC1CCN(C(=S)c2cccc([N+](=O)[O-])c2)CC1` was run?
Its inhibition is 19.4%.

`CCCc1cc(=O)[nH]c(SCc2cc(=O)oc3c(C)c(C)ccc23)n1` was tested. Which inhibition did it give?
The inhibition was -0.37%.

Which inhibition does the source give for `C=CCn1c(SCC(=O)NC)nnc1C12CC3CC(CC(C3)C1)C2` here?
Its inhibition is 4.85%.

With `CCN(CC)CCn1c2ccc(Cl)cc2c2nc(C)sc21` as the molecule, how does the inhibition read?
Its inhibition is -5.01%.

With `C=CCn1c(C23CC4CC(CC(C4)C2)C3)n[nH]c1=S` as the molecule, how does the inhibition read?
Its inhibition is 29.8% (active).

With `CC(=O)c1c(C)[nH]c(C(=O)Nc2cc(S(=O)(=O)N(C)C)ccc2C)c1C` as the molecule, how does the inhibition read?
Its inhibition is 2.08%.

How did the inhibition turn out when `Cc1cc(=O)[nH]c(SCc2cccc(F)c2)n1` was run?
Its inhibition is 3.14%.

For `CC(=O)c1sc(NC(=O)CCN2C(=O)C3CC=CCC3C2=O)nc1-c1ccccc1` (stereo not given), which inhibition is on record?
The inhibition was -3.33%.

With `Cc1ccc(S(=O)(=O)/N=C(/NC(=S)Nc2c(C)n(C)n(-c3ccccc3)c2=O)c2ccccc2)cc1` as the molecule, how does the inhibition read?
The inhibition was 9.33%.

How did the inhibition turn out when `COc1cc(C(=O)NCC2(c3ccccc3)CCCC2)ccc1OC(C)C` was run?
The inhibition was 69.7% (active).

How did the inhibition turn out when `O=C(COc1ccc(Cl)cc1)NCCC1=CCCCC1` was run?
Its inhibition is 27.5% (active).

Which inhibition does the source give for `CN1C(c2ccc(F)cc2)=CS/C1=C(/C#N)c1nnc2n1-c1ccccc1SC2` here?
The inhibition was 2.85%.

How did the inhibition turn out when `CC1(C(=O)OCC(=O)Nc2ncc(Cl)cc2Cl)CC1(Cl)Cl` (stereo not given) was run?
Its inhibition is 2.15%.

With `COc1cc(C(=O)N2C(=O)c3cccc(N)c3C2=O)cc(OC)c1OC` as the molecule, how does the inhibition read?
The inhibition was 1.13%.

How did the inhibition turn out when `CCOC(=O)CN/C=C(\C#N)c1ccc(F)cc1` was run?
Its inhibition is -0.66%.

`CCCCN(C(=O)CSCc1ccc(C)cc1)c1c(N)n(Cc2ccccc2)c(=O)[nH]c1=O` was tested. Which inhibition did it give?
Its inhibition is 8.05%.

Which inhibition does the source give for `Cc1ccc(S(=O)(=O)N2CCN(S(=O)(=O)N3CCOCC3)CC2)cc1` here?
The inhibition was 2.69%.

How did the inhibition turn out when `COc1ccc(C2(CNC(=O)Cc3ccc(OC)c(OC)c3)CCCC2)cc1` was run?
Its inhibition is -0.19%.

`O=C(Cc1cccs1)N(CC1CCCO1)C1(C(=O)NC2CCCCC2)CCCCC1` (stereo not given) was tested. Which inhibition did it give?
The inhibition was 2.99%.

Which inhibition does the source give for `O=C(Nc1nccs1)c1cc(S(=O)(=O)N2CCOCC2)c(Cl)cc1Cl` here?
The inhibition was -6.96%.

Which inhibition does the source give for `CCc1ccc(NC(=O)NC(C)c2ccc3c(c2)OCO3)cc1` (stereo not given) here?
Its inhibition is 4.07%.
